Laboratory results published in PubChem BioAssay (Tox21).
Inconclusive results are not listed. Calls of active or inactive are those of the source. Unless noted, calls follow the shape of the full dose curve.
% is scaled to controls: 0 for no effect and ±100 for the full control effect; potency is read from the fitted curve at half-maximal effect.

These compounds were tested against D(2) dopamine receptor (Homo sapiens) (UniProt P14416) (assay: Dopamine D2 receptor (DRD2) small molecule agonists, cell-based qHTS assay (AID 1963594; also: nearly all actives have a fitted effect of over 35% in size)). Conditions: HEK293-DRD2 cAMP HTRF, agonist mode, 30 min; series mostly up to 92.4 µM; activation: at the top concentration.
Chain of D(2) dopamine receptor (Homo sapiens) (P14416 whole entry, looked up): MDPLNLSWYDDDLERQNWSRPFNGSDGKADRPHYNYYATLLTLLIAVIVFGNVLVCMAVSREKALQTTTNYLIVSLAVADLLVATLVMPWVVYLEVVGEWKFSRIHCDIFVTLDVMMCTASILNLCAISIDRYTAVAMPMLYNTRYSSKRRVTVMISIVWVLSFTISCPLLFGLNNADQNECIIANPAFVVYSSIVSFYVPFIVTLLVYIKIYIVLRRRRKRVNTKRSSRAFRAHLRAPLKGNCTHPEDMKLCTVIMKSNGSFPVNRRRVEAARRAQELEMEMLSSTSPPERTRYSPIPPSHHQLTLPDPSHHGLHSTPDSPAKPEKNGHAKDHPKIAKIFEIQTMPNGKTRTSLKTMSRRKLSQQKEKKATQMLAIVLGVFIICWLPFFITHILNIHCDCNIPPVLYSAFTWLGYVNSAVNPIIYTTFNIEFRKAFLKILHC
Outline: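 HEK293 cells stably expressing DRD2 were cultured 24 h at 37 C, then given Ro20-1724 (0.1 mM final) and compounds for 10 min at room temperature. NKH477 (200nM) was then added for 30 min. cAMP was read by HTRF.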
With `CCOP(=S)(NC(C)C)Oc1ccccc1C(=O)OC(C)C` (stereo unspecified) the “activation” value was 2.22% (inactive). With `CCCCCCCc1ccc(O)cc1` the “activation” value was -10.9% (inactive). `CCOP(=O)(OCC)Oc1nc(Cl)c(Cl)cc1Cl` was tested, and the “activation” value was -1.04% (inactive). `O=c1ssc(Cl)c1Cl` was tested, and the “activation” value was 0.446% (inactive). In the case of `Nc1ccc(Cl)cc1C(=O)c1ccccc1`, the “activation” value is reported as 4.16% (inactive). With `CCCN(CCC)c1c([N+](=O)[O-])cc(C(F)(F)F)cc1[N+](=O)[O-]` the Potency was “inactive”. In the case of `CNC(=O)N(C)c1nc2ccccc2s1`, the “activation” value is reported as 17.2% (inactive). With `c1ccc2c(c1)cc1ccc3cccc4ccc2c1c34` the “activation” value was 6.23% (inactive). With `CC(C)(C)C(O)/C(=C\c1ccc(Cl)cc1Cl)n1cncn1` (stereo unspecified) the “activation” value was -15.9% (inactive). In the case of `NC1CCC(CC2CCC(N)CC2)CC1` (stereo unspecified), the “activation” value is reported as -1.38% (inactive). In the case of `O=[N+]([O-])c1ccc(Oc2ccc(C(F)(F)F)cc2[N+](=O)[O-])cc1`, the “activation” value is reported as -5.63% (inactive). For `CCCN(CC1CC1)c1c([N+](=O)[O-])cc(C(F)(F)F)cc1[N+](=O)[O-]`, the “activation” value was 0.543% (inactive). For `OCC(c1ccc(Cl)cc1)c1ccc(Cl)cc1`, the “activation” value was 4.73% (inactive). In the case of `CC(C)C1CCC(Cc2ccc(Cl)cc2)C1(O)Cn1cncn1` (stereo unspecified), the “activation” value is reported as -7.97% (inactive). With `COC(C)(C)CCC[C@H](C)C/C=C/C(C)=C/C(=O)OC(C)C` the “activation” value was -6.1% (inactive). For `CCCSP(=S)(OCC)Oc1ccc(Cl)cc1Cl` (stereo unspecified), the “activation” value was -0.192% (inactive). For `O=[N+]([O-])c1cc(C(F)(F)F)cc([N+](=O)[O-])c1Cl`, the “activation” value was -0.858% (inactive). `c1cc(OCC2CO2)ccc1Cc1ccc(OCC2CO2)cc1` (stereo unspecified) was tested, and the Potency was “inactive”. For `Cc1cc(C2CC2)nc(Nc2ccccc2)n1`, the “activation” value was 1.77% (inactive). With `CN1CCc2cc3c(cc2C1O)OCO3` (stereo unspecified) the “activation” value was 0.243% (inactive). For `O=C1C(I)=CC(=C(c2cc(I)c(O)c(I)c2)c2ccccc2C(=O)O)C=C1I`, the “activation” value was 10.1% [at 42.5 µM] (inactive). With `Oc1ccc([C@H]2CNCc3c2ccc(O)c3O)cc1O` the Potency was 17.4 µM (active). With `CCC1(CC)C(=O)N=C(O)NC1=O` the “activation” value was 0.0486% (inactive). For `CCCCN(CCCC)C(=S)S`, the “activation” value was -1.32% (inactive). For `CSC(=O)c1c(C(F)F)nc(C(F)(F)F)c(C(=O)SC)c1CC(C)C`, the “activation” value was -19.1% (inactive). For `CC(C)(c1ccccc1)c1ccc(O)cc1`, the “activation” value was -0.476% (inactive). `Brc1ccc(Oc2ccc(Br)cc2Br)c(Br)c1` was tested, and the “activation” value was -3.38% (inactive). `CCOC(=O)CCN(SN(C)C(=O)Oc1cccc2c1OC(C)(C)C2)C(C)C` was tested, and the “activation” value was -12.2% (inactive).

These compounds were tested against D(2) dopamine receptor (Homo sapiens) (UniProt P14416) (assay: Dopamine D2 receptor (DRD2) small molecule antagonists, cell-based qHTS assay (AID 1963595; active = well fitted inhibition curve with a large enough effect in the signal ratio in the repeat runs, with a control signal flat; the % refers to the signal ratio)). Conditions: HEK293-DRD2 cAMP HTRF antagonist mode; series mostly up to 92.4 µM; activity change, negative = inhibition: at the top concentration.
Outline: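 Antagonist mode in DRD2-HEK293 cells: after compound addition with 0.1 mM Ro20-1724, cells received quinpirole (12 nM) and NKH477 (200 nM) for 30 min at room temperature; HTRF cAMP read after 1 h detection.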
For `CCOP(=S)(NC(C)C)Oc1ccccc1C(=O)OC(C)C` (stereo unspecified), the “activity change, negative = inhibition” value was -12.6% (inactive). For `COC(=O)C(C)N(C(=O)c1ccco1)c1c(C)cccc1C` (stereo unspecified), the “activity change, negative = inhibition” value was 0.916% (inactive). `CCOP(=O)(OCC)Oc1nc(Cl)c(Cl)cc1Cl` was tested, and the “activity change, negative = inhibition” value was 24.8% (inactive). `O=c1ssc(Cl)c1Cl` was tested, and the “activity change, negative = inhibition” value was 2.14% (inactive). For `Nc1ccc(Cl)cc1C(=O)c1ccccc1`, the “activity change, negative = inhibition” value was 7.34% (inactive). In the case of `CCCN(CCC)c1c([N+](=O)[O-])cc(C(F)(F)F)cc1[N+](=O)[O-]`, the Potency is reported as “inactive”. In the case of `CNC(=O)N(C)c1nc2ccccc2s1`, the “activity change, negative = inhibition” value is reported as 0.059% (inactive). For `c1ccc2c(c1)cc1ccc3cccc4ccc2c1c34`, the “activity change, negative = inhibition” value was -5.36% (inactive). For `CCOc1cc(C(C)(C)C)ccc1C1COC(c2c(F)cccc2F)=N1` (stereo unspecified), the “activity change, negative = inhibition” value was -29.6% [at 42.5 µM] (inactive). With `NC1CCC(CC2CCC(N)CC2)CC1` (stereo unspecified) the “activity change, negative = inhibition” value was -0.864% (inactive). In the case of `O=[N+]([O-])c1ccc(Oc2ccc(C(F)(F)F)cc2[N+](=O)[O-])cc1`, the “activity change, negative = inhibition” value is reported as -2.12% (inactive). In the case of `CCCN(CC1CC1)c1c([N+](=O)[O-])cc(C(F)(F)F)cc1[N+](=O)[O-]`, the “activity change, negative = inhibition” value is reported as 0.236% (inactive). In the case of `OCC(c1ccc(Cl)cc1)c1ccc(Cl)cc1`, the “activity change, negative = inhibition” value is reported as -20.3% (inactive). `COC(C)(C)CCC[C@H](C)C/C=C/C(C)=C/C(=O)OC(C)C` was tested, and the “activity change, negative = inhibition” value was -3.4% (inactive). In the case of `O=C(N[C@H](c1ccccc1)[C@@H]1CN2CCC1CC2)c1c(Cl)ccc(C(F)(F)F)c1Cl`, the “activity change, negative = inhibition” value is reported as -2.49% (inactive). `O=[N+]([O-])c1cc(C(F)(F)F)cc([N+](=O)[O-])c1Cl` was tested, and the “activity change, negative = inhibition” value was 3.91% (inactive). In the case of `c1cc(OCC2CO2)ccc1Cc1ccc(OCC2CO2)cc1` (stereo unspecified), the Potency is reported as “inactive”. `Cc1cc(C2CC2)nc(Nc2ccccc2)n1` was tested, and the “activity change, negative = inhibition” value was 5.52% (inactive). With `NNC(N)=O` the “activity change, negative = inhibition” value was 6.28% (inactive). `CN1CCc2cc3c(cc2C1O)OCO3` (stereo unspecified) was tested, and the “activity change, negative = inhibition” value was -0.245% (inactive). With `Fc1ccc(Oc2ccnc3cc(Cl)cc(Cl)c23)cc1` the “activity change, negative = inhibition” value was 8.16% (inactive). `O=C1C(I)=CC(=C(c2cc(I)c(O)c(I)c2)c2ccccc2C(=O)O)C=C1I` was tested, and the “activity change, negative = inhibition” value was -0.179% [at 42.5 µM] (inactive). For `O=NN1CCNCC1`, the “activity change, negative = inhibition” value was 5.8% (inactive). `Oc1ccc([C@H]2CNCc3c2ccc(O)c3O)cc1O` was tested, and the “activity change, negative = inhibition” value was -0.0002% [at 42.5 µM] (inactive). For `CCC1(CC)C(=O)N=C(O)NC1=O`, the “activity change, negative = inhibition” value was -1.7% (inactive). In the case of `CCCCN(CCCC)C(=S)S`, the “activity change, negative = inhibition” value is reported as 1.79% (inactive). For `NS(=O)(=O)C(F)(F)C(F)(F)C(F)(F)C(F)(F)C(F)(F)C(F)(F)C(F)(F)C(F)(F)F`, the “activity change, negative = inhibition” value was 7.48% (inactive). In the case of `CSC(=O)c1c(C(F)F)nc(C(F)(F)F)c(C(=O)SC)c1CC(C)C`, the “activity change, negative = inhibition” value is reported as 9.24% (inactive). With `CCOP(=S)(Oc1ccc([N+](=O)[O-])cc1)c1ccccc1` (stereo unspecified) the “activity change, negative = inhibition” value was -18% (inactive). In the case of `CC(C)(c1ccccc1)c1ccc(O)cc1`, the Potency is reported as 61.1 µM (active). With `O=C1NCN(c2ccccc2)C12CCN(CCCOc1ccc(F)cc1)CC2` the Potency was 0.106 µM (active). For `Brc1ccc(Oc2ccc(Br)cc2Br)c(Br)c1`, the “activity change, negative = inhibition” value was 12.1% (inactive). For `CCOC(=O)CCN(SN(C)C(=O)Oc1cccc2c1OC(C)(C)C2)C(C)C`, the “activity change, negative = inhibition” value was -10.4% (inactive).
